# Measurements as given in PubChem BioAssay.
# Results filed as inconclusive are left out. Activity calls are given as the source filed them.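 The calls were made as follows, unless noted: active = normalized viability below 100% at a tested concentration; inactive = the rest.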
# How the values were obtained:
# [1] = growth inhibition of DIPG glioma cells, dose response, cell-based, SU-DIPG-XVII, MIPE5.0, CellTiter-Glo, qHTS (AID 1347060; cut-off not given, nearly all actives have AC50 up to about 26 µM;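 as to AC50: cells exposed to compound for 48 hours before viability readout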); settings: SU-DIPG-XVII viability, CellTiter-Glo ATP luminescence
# [2] = growth inhibition of DIPG glioma cells, dose response, cell-based, SU-DIPG-XIII, MIPE4.0, CellTiter-Glo, qHTS (AID 1347061; cut-off not given, nearly all actives have AC50 up to about 37 µM;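 also: cells exposed to compound for 48 hours before readout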); settings: SU-DIPG-XIII viability, CellTiter-Glo ATP luminescence
# [3] = growth inhibition of DIPG glioma cells, dose response, cell-based, JHH-DIPG-1, MIPE4.0, CellTiter-Glo, qHTS (AID 1347062; cut-off not given, nearly all actives have AC50 up to about 27 µM;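 as to AC50: cells exposed to compound for two days before readout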); settings: JHH-DIPG-1 viability, CellTiter-Glo ATP luminescence
# [4] = growth inhibition of DIPG glioma cells, dose response, cell-based, SU-DIPG-IV, MIPE4.0, CellTiter-Glo, qHTS (AID 1347063; cut-off not given, nearly all actives have AC50 up to about 30 µM;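 also: compound exposure lasted 48 hours before the viability readout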); settings: SU-DIPG-IV viability, CellTiter-Glo ATP luminescence
# [5] = viability loss in pontine glioma line – cell-based, SU-DIPG-XXV, MIPE5.0, CellTiter-Glo, qHTS, dose response (AID 1347065; cut-off not given, nearly all actives have AC50 up to about 26 µM;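 also: cells exposed to compound for 48 hours before ATP readout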); settings: CellTiter-Glo ATP luminescence
# [6] = SU-DIPG-VI glioma cell viability, MIPE4.0 library, CellTiter-Glo luminescence, qHTS (AID 1347066; cut-off not given, nearly all actives have AC50 up to about 30 µM;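 also: cells exposed to compound for 48 hours before readout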); settings: CellTiter-Glo ATP luminescence
# [7] = JHH-DIPG-1 glioma cell viability, MIPE5.0 library, CellTiter-Glo luminescence, qHTS (AID 1347067; cut-off not given, nearly all actives have AC50 up to about 26 µM;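 also: cells exposed to compound for 48 hours before readout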); settings: JHH-DIPG-1 glioma viability, CellTiter-Glo ATP luminescence
# [8] = SU-DIPG-XXV glioma cell viability, MIPE5.0 library, qHTS (AID 1347068; cut-off not given, nearly all actives have IC50 up to about 30 µM;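 as to IC50: cells exposed to compound for 48 hours before viability readout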)
# [9] = modifiers of HSF1 nuclear foci, imaging, Selleck Cancer Library (AID 1347162; in the data active = plate-normalised HSF1 focus index below about 0.46); settings: human cells, at 10 µM; SSMD: measured here: HSF1 foci SSMD mean; cell count: measured here: cell number; plate-normalised HSF1 focus index: stronger effect = lower value
# [10] = ovarian cancer cell viability with rucaparib, profiling panel, oncology-focused library, rucaparib conditional (AID 1508598); settings: patient-derived ovarian cancer cells, CellTiter-Glo viability, 144 h, stronger effect = lower value
smiles,measurement,setting,value
CN[C@@H](C)[C@H]1[C@H](O)C[C@@]2(C)[C@@H]3CC[C@H]4C(C)(C)[C@@H](NC)CC[C@@]45C[C@@]35CC[C@]12C,outcome,[1],inactive
same,outcome,[2],inactive
same,outcome,[3],inactive
same,outcome,[4],inactive
same,outcome,[5],inactive
same,outcome,[6],inactive
same,outcome,[7],inactive
same,outcome,[8],inactive
Cn1c2cc(S(C)=O)sc2c2cnn(Cc3cccc(N)c3)c(=O)c21 (stereo not drawn),outcome,[1],inactive
same,outcome,[2],inactive
same,outcome,[3],inactive
same,outcome,[4],inactive
same,outcome,[5],inactive
same,outcome,[6],inactive
same,outcome,[7],inactive
same,outcome,[8],inactive
Cc1nc2cnc3ccc(C#Cc4cccnc4)cc3c2n1-c1ccc(C(C)(C)C#N)cc1,AC50,[1],468 nM (active)
same,AC50,[2],590 nM (active)
same,AC50,[3],0.166 µM (active)
same,AC50,[4],0.0296 µM (active)
same,AC50,[5],209 nM (active)
same,AC50,[6],1.18 µM (active)
same,AC50,[7],1.66 µM (active)
same,IC50,[8],2.63 µM (active)
Cc1ccc(C(=O)N(CCCN)[C@@H](c2oc3cc(Cl)ccc3c(=O)c2Cc2ccccc2)C(C)C)cc1,AC50,[1],33.2 nM (active)
same,outcome,[2],inactive
same,AC50,[3],14.8 µM (active)
same,AC50,[4],29.6 µM (active)
same,AC50,[5],11.8 nM (active)
same,AC50,[6],8.33 µM (active)
same,AC50,[7],1.66 µM (active)
same,IC50,[8],0.0417 µM (active)
same,SSMD,[9],0.849
same,cell count,[9],6430
same,plate-normalised HSF1 focus index,[9],1.05 (inactive)
same,viability,"[10]; at 0.000305 µM, OCI-C5x cells, with rucaparib 10 µM, 100% = cells with rucaparib alone",50.8% (active)
same,viability,"[10]; at 0.000305 µM, OCI-C5x cells, without rucaparib",63.1% (active)
same,viability,"[10]; at 0.000305 µM, OCI-P5x cells, with rucaparib 20 µM, 100% = cells with rucaparib alone",62% (active)
same,viability,"[10]; at 0.000305 µM, OCI-P5x cells, without rucaparib",22.5% (active)
same,viability,"[10]; at 0.00122 µM, OCI-C5x cells, with rucaparib 10 µM, 100% = cells with rucaparib alone",56.4% (active)
same,viability,"[10]; at 0.00122 µM, OCI-C5x cells, without rucaparib",61.8% (active)
same,viability,"[10]; at 0.00122 µM, OCI-P5x cells, with rucaparib 20 µM, 100% = cells with rucaparib alone",50.3% (active)
same,viability,"[10]; at 0.00122 µM, OCI-P5x cells, without rucaparib",19.3% (active)
same,viability,"[10]; at 0.00488 µM, OCI-C5x cells, with rucaparib 10 µM, 100% = cells with rucaparib alone",54.9% (active)
same,viability,"[10]; at 0.00488 µM, OCI-C5x cells, without rucaparib",63.8% (active)
same,viability,"[10]; at 0.00488 µM, OCI-P5x cells, with rucaparib 20 µM, 100% = cells with rucaparib alone",58.3% (active)
same,viability,"[10]; at 0.00488 µM, OCI-P5x cells, without rucaparib",18.4% (active)
same,viability,"[10]; at 0.0195 µM, OCI-C5x cells, with rucaparib 10 µM, 100% = cells with rucaparib alone",57.6% (active)
same,viability,"[10]; at 0.0195 µM, OCI-C5x cells, without rucaparib",55.3% (active)
same,viability,"[10]; at 0.0195 µM, OCI-P5x cells, with rucaparib 20 µM, 100% = cells with rucaparib alone",55.3% (active)
same,viability,"[10]; at 0.0195 µM, OCI-P5x cells, without rucaparib",19.7% (active)
same,viability,"[10]; at 0.0781 µM, OCI-C5x cells, with rucaparib 10 µM, 100% = cells with rucaparib alone",54.6% (active)
same,viability,"[10]; at 0.0781 µM, OCI-C5x cells, without rucaparib",50.1% (active)
same,viability,"[10]; at 0.0781 µM, OCI-P5x cells, with rucaparib 20 µM, 100% = cells with rucaparib alone",51.5% (active)
same,viability,"[10]; at 0.0781 µM, OCI-P5x cells, without rucaparib",20.3% (active)
same,viability,"[10]; at 0.313 µM, OCI-C5x cells, with rucaparib 10 µM, 100% = cells with rucaparib alone",54.9% (active)
same,viability,"[10]; at 0.313 µM, OCI-C5x cells, without rucaparib",50.6% (active)
same,viability,"[10]; at 0.313 µM, OCI-P5x cells, with rucaparib 20 µM, 100% = cells with rucaparib alone",55.7% (active)
same,viability,"[10]; at 0.313 µM, OCI-P5x cells, without rucaparib",19.2% (active)
same,viability,"[10]; at 1.25 µM, OCI-C5x cells, with rucaparib 10 µM, 100% = cells with rucaparib alone",49.2% (active)
same,viability,"[10]; at 1.25 µM, OCI-C5x cells, without rucaparib",49% (active)
same,viability,"[10]; at 1.25 µM, OCI-P5x cells, with rucaparib 20 µM, 100% = cells with rucaparib alone",48.4% (active)
same,viability,"[10]; at 1.25 µM, OCI-P5x cells, without rucaparib",17.8% (active)
same,viability,"[10]; at 5 µM, OCI-C5x cells, with rucaparib 10 µM, 100% = cells with rucaparib alone",4.98% (active)
same,viability,"[10]; at 5 µM, OCI-C5x cells, without rucaparib",4.99% (active)
same,viability,"[10]; at 5 µM, OCI-P5x cells, with rucaparib 20 µM, 100% = cells with rucaparib alone",0.708% (active)
same,viability,"[10]; at 5 µM, OCI-P5x cells, without rucaparib",6.42% (active)
CCNC(=O)CCC/C=C\C[C@@H]1[C@@H](/C=C/C(O)CCc2ccccc2)[C@@H](O)C[C@@H]1O (stereo partly drawn),outcome,[1],inactive
same,outcome,[2],inactive
same,outcome,[3],inactive
same,outcome,[4],inactive
same,outcome,[5],inactive
same,outcome,[6],inactive
same,outcome,[7],inactive
same,outcome,[8],inactive
CC[C@H](/C=C/[C@@H](C)[C@H]1CC[C@H]2[C@@H]3CC=C4C[C@@H](O)CC[C@]4(C)[C@H]3CC[C@]12C)C(C)C,outcome,[1],inactive
same,outcome,[2],inactive
same,outcome,[3],inactive
same,outcome,[4],inactive
same,outcome,[5],inactive
same,outcome,[6],inactive
same,outcome,[7],inactive
same,outcome,[8],inactive
